Common to all, as to conditions: Compound Concentration (nM):1000
Assay [1] has as its system CDKL3.
Assay [2] has as its system CDKL5.
Assay [3] relates to CHEK1.
Assay [4] concerns CHEK2.
Assay [5] relates to CIT.
Assay [6] deals with CLK1.
In assay [7] the test system is CLK2.
Assay [8] relates to CLK3.
Assay [9] deals with CLK4.
In assay [10] the test system is CSF1R-autoinhibited.
Assay [11] concerns CSF1R.
The test system of assay [12] is CSK.
Assay [13] concerns CSNK1A1L.
Assay [14] has as its system CSNK1A1.
For assay [15], the system named is CSNK1D.
In assay [16] the test system is CSNK1E.
Assay [17] concerns CSNK1G1.
Assay [18] relates to CSNK1G2.
For assay [19], the system named is CSNK1G3.
The subject of assay [20] is CSNK2A1.

Results on ten compounds are retold here after paper PMC7826789 (International Journal of Molecular Sciences, 2021).
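Also: KINOMEscan scanMAX binding as percent activity remaining versus control; lower means stronger binding.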

In the case of `C[C@@H](Oc1cc(-n2cnc3ccc(OC4CCN(C)CC4)cc32)sc1C(N)=O)c1ccccc1Cl` [GSK579289A], the “Percent Control” value in assay [1] is 100%; in [2], 100%; in assay [3] it was 90%; in [4], 100%; in assay [5] it was 78%; in [6], 62%. Further, the “Percent Control” value in assay [7] was 88%; in assay [8] it was 87%; in [9], 95%; in [10], 73%; in [11], 65%; in assay [12], 76%. The “Percent Control” value in assay [13] was 89%; in assay [14] it was 77%; in assay [15], 80%; in [16], 100%; in assay [17] it was 83%; in [18], 80%. In addition, the “Percent Control” value is 100% in assay [19] and 55% in assay [20].
On to `NS(=O)(=O)c1ccc(Nc2ncc(-c3ccccc3)o2)cc1` [GW572399X], for which the “Percent Control” value in [1], in assay [2], in assay [3], in [4], in [5] and in [6] was 100% each time. For the same compound, the “Percent Control” value is on record as 100% in assay [7]; 100% in assay [8]; 100% in [9]; 58% in assay [10]; 100% in assay [11]; 100% in [12]. The “Percent Control” value in assay [13] was 100%; in [14], 100%; in assay [15] it was 100%; in [16], 83%; in assay [17], 100%; in [18] it was 100%. Also, the “Percent Control” value in assay [19] amounted to 100%; in assay [20], 76%.
Turning to `COc1ccc2[nH]c3c4[nH]c5ccc(OC)cc5c4c4c(c3c2c1)C(=O)NC4=O` [GW296115X], the “Percent Control” value in assay [1] stood at 91%; in [2], 94%; in assay [3] it was 12%; in [4] it was 1.7%; in assay [5] it was 35%; in assay [6] it was 80%. In addition, the “Percent Control” value in assay [7] stood at 56%; in assay [8] it was 79%; in assay [9] it was 57%; in assay [10], 59%; in assay [11], 58%; in assay [12] it was 95%. The “Percent Control” value in assay [13] was 91%; in assay [14], 62%; in assay [15], 94%; in assay [16], 52%; in assay [17], 74%; in [18], 86%. Moreover, the “Percent Control” value in [19] turned out to be 100%; in assay [20], 61%.
As to `CC1=C(C(=O)Nc2ccc3[nH]ncc3c2)C(c2ccc3ccccc3c2)CC(=O)N1` (centres unmarked) [GSK270822A], the “Percent Control” value is recorded as 72% in assay [1]; 100% in assay [2]; 92% in [3]; 100% in [4]; 99% in assay [5]; 95% in [6]. Further, the “Percent Control” value in assay [7] stood at 80%; in assay [8] it was 91%; in assay [9], 70%; in assay [10] it was 54%; in assay [11], 82%; in [12], 95%. Moreover, the “Percent Control” value in assay [13] is 64%; in [14], 91%; in [15] it was 100%; in assay [16] it was 100%; in assay [17], 92%; in assay [18], 89%. The “Percent Control” value stood at 100% in assay [19] and 80% in assay [20].
`COc1cc(C)c(N(C)C(=O)CN(C)C)cc1Nc1nc(Nc2cccc(F)c2C(N)=O)c2cc[nH]c2n1` [GSK2219385]: the “Percent Control” value amounted to 100% in [1]; 44% in [2]; 92% in assay [3]; 69% in [4]; 100% in assay [5]; 54% in assay [6]. In addition, the “Percent Control” value in assay [7] amounted to 58%; in [8], 91%; in assay [9] it was 67%; in [10], 100%; in assay [11], 100%; in assay [12], 95%. The “Percent Control” value in [13] was 67%; in assay [14], 47%; in [15], 23%; in [16], 23%; in assay [17] it was 54%; in assay [18], 11%. Moreover, the “Percent Control” value is given as 28% in assay [19] and 78% in assay [20].
As to `C/C(Nc1ccc(S(N)(=O)=O)cc1)=C1/C(=O)Nc2ccccc21` [GW335962X], the “Percent Control” value came to 94% in assay [1]; 100% in assay [2]; 93% in assay [3]; 51% in [4]; 86% in assay [5]; 98% in assay [6]. For the same compound, the “Percent Control” value is 78% in assay [7]; 98% in assay [8]; 100% in [9]; 40% in assay [10]; 100% in [11]; 86% in [12]. Besides, the “Percent Control” value in [13] is 97%; in [14], 67%; in assay [15] it was 87%; in assay [16] it was 100%; in assay [17] it was 88%; in assay [18], 85%. The “Percent Control” value was 99% in [19] and 57% in assay [20].
For `COc1ccc2c(-c3ccnc(Nc4cccc(OC(F)(F)F)c4)n3)cnn2n1` [GW810372X], the “Percent Control” value was determined as 0% in assay [1]; 14% in [2]; 100% in assay [3]; 100% in assay [4]; 97% in assay [5]; 1.3% in [6]. Further, the “Percent Control” value in assay [7] came out at 2.8%; in assay [8], 32%; in assay [9], 2.4%; in assay [10], 86%; in assay [11], 100%; in [12] it was 100%. Moreover, the “Percent Control” value was 100% in assay [13]; 92% in assay [14]; 100% in assay [15]; 100% in assay [16]; 98% in assay [17]; 100% in assay [18]. Moreover, the “Percent Control” value in assay [19] was 100%; in [20] it was 67%.
With `COc1cc(N2CCN(C(C)C)CC2)ccc1Nc1nc(Nc2ccc(F)cc2C(=O)NC[C@@H](O)CO)c2cc[nH]c2n1` [GSK1392956A], the “Percent Control” value is 100% in assay [1]; 43% in [2]; 94% in assay [3]; 0.2% in [4]; 80% in [5]; 1.6% in [6]. Besides, the “Percent Control” value in assay [7] is given as 2.6%; in [8], 77%; in assay [9], 7.5%; in assay [10] it was 100%; in [11] it was 100%; in assay [12], 86%. The “Percent Control” value is 68% in assay [13]; 35% in [14]; 31% in assay [15]; 46% in [16]; 52% in [17]; 32% in assay [18]. Further, the “Percent Control” value in [19] was 29%; in assay [20], 51%.
As for `CCS(=O)(=O)c1ccc(OC)c(Nc2ncc(-c3cccc(OC)c3)o2)c1` [GW580509X], the “Percent Control” value in assay [1] came to 100%; in assay [2], 59%; in [3] it was 100%; in assay [4] it was 100%; in [5], 100%; in assay [6], 6.9%. Besides, the “Percent Control” value is 3.9% in [7]; 71% in assay [8]; 15% in [9]; 43% in assay [10]; 72% in [11]; 90% in assay [12]. The “Percent Control” value in assay [13] was 100%; in assay [14], 100%; in [15] it was 100%; in assay [16], 85%; in assay [17], 99%; in assay [18], 100%. Besides, the figures for the “Percent Control” value in assay [19] and in assay [20] were 97% and 21%, respectively.
For `O=C1Nc2ccc(C(=O)c3ccco3)cc2C1=Cc1cc(Cl)c(O)c(Cl)c1` [GW406108X], the “Percent Control” value in assay [1] turned out to be 100%; in assay [2], 100%; in [3] it was 100%; in assay [4], 42%; in [5], 89%; in assay [6] it was 3.3%. Besides, the “Percent Control” value in assay [7] turned out to be 0.1%; in assay [8], 6.2%; in assay [9], 12%; in assay [10] it was 61%; in [11] it was 93%; in assay [12], 79%. The “Percent Control” value in [13] was 100%; in [14] it was 93%; in [15], 100%; in [16], 100%; in [17], 82%; in [18], 96%. Further, the “Percent Control” value in assay [19] is 100%; in [20], 9.7%.
